106 compounds from PubChem BioAssay AID1634 (National Center for Advancing Translational Sciences (NCATS), 2009) can be followed below.

About 150 (0.058%) of roughly 260,000 compounds were called active. A call without a number means that no potency is given here. Calls come from the whole dose curve; as a rule, active = well fitted inhibition curve with a large enough effect; inconclusive = small, poorly fitted or top-dose-only effect; inactive = no such curve, though single readings can be large or run the other way. The full list was thinned out, with actives kept by preference.
Potency is the fitted concentration of half-maximal effect.

The target in this assay is Pyruvate kinase PKM (Homo sapiens) (UniProt P14618). In words: qHTS Assay for Inhibitors of Human Muscle isoform 2 Pyruvate Kinase. Note: nearly all actives have a fitted effect of over 60% in size. The note with it: purified PKM2, ATP generation, Kinase-Glo luminescence; series mostly up to 57.5 µM. As for the experimental part: NIH Chemical Genomics Center [NCGC] Matthew G. Vander Heiden, M.D., Ph.D. [Harvard Medical School, 77 Avenue Louis Pasteur, Boston, MA 02115] […] ATP generation was detected in a coupled reaction by luciferase-mediated luminescence, an ATP-dependent process. […] The enzyme was assayed at an intermediate level of activity to screen for both inhibitors and activators.
Chain of Pyruvate kinase PKM (Homo sapiens) (P14618 whole entry, looked up, canonical isoform): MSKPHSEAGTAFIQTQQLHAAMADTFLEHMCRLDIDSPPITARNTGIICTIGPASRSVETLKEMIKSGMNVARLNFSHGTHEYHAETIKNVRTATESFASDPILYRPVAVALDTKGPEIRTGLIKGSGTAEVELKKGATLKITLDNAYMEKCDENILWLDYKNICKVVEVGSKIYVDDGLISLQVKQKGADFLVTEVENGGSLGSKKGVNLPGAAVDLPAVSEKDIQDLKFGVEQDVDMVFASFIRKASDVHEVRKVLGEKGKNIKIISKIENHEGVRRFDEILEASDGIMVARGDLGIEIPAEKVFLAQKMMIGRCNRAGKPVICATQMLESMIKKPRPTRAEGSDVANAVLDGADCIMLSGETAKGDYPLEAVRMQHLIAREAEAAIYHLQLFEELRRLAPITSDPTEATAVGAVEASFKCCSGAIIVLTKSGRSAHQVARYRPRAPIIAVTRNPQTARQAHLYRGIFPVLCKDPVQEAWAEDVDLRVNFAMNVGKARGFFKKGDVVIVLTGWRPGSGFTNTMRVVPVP
NCGC Assay Protocol Summary: Three uL of substrate mix (at r.t.) in assay buffer (50 mM Imidazole pH7.2, 50 mM KCl, 7 mM MgCl2, 0.01% Tween 20, 0.05% BSA) was dispensed into white solid bottom 1,536 well microtiter plates so that the final concentrations of substrates in the assay were 0.1 mM ADP and 0.5 mM PEP. 23 nL of compound were delivered by a pin tool and 1 uL of enzyme mix in assay buffer (4 degree Celsius) was added. Plates were incubated at room temperature for 1 hour. Two uL of detection mix (Kinase-Glo, Promega; at 4 degree Celsius protected from light) was added and luminescence read by a ViewLux (Perkin Elmer) at 5 second exposure/plate. Data were normalized to the uninhibited and AC100 inhibition (no enzyme). To monitor activation, the first column contained a titration of the activator, NCGC00031955-01 (16-point 1:2 dilutions in duplicate starting at 57 uM) and the first 16 rows of column 4 contained 57 uM of NCGC00031955-01.
On the technique in general: qHTS replaces the single test concentration by a dilution series.
With `O=C(CCC(=O)n1ncc2ccccc21)NCc1ccccc1Cl`, the Potency result is “inactive”. Then `CC(C)(C)C(=O)OCc1nc(-c2ccc(O)c(O)c2)cs1`, with “inactive”; and `CCc1nnc(NC(=O)CSc2nc3c(c(=O)n2-c2ccccc2OC)SCC3)s1`, with “inactive”. For the compound `CC(C)CCn1cnc2c1c(=O)n(CC(=O)NC(N)=O)c(=O)n2Cc1ccccc1`, the Potency entry was “inactive”.

For `S=c1nc(C23CC4CC(CC(C4)C2)C3)nc2sccn12`, the Potency result was “inactive”. Consider `COC(=O)c1cc2c(N)c(C(=O)c3ccc(Cl)cc3)sc2nc1C(OC)OC`, for which the Potency entry is “inactive”. Then `Nc1cccc(S(=O)(=O)Nc2ccc(SC(F)F)cc2)c1`, with “inactive”; and `Brc1c(CSc2nncc3ccccc23)nc2ccccn12`, with “inactive”; and `Cc1ccccc1CN1C[C@@H]2C[C@@H](c3cn(C)nc3-c3ccccc3)N3CCC[C@@]23C1=O`, with “inactive”. Consider `Cc1cnc(C(=O)N2CCCC(C(=O)c3ccc(C(F)(F)F)cc3)C2)cn1` (stereo unspecified), for which the Potency entry is “inactive”.

On to `CC(C)(C)C1C/C(=C/c2ccco2)C(=O)/C(=C/c2ccco2)C1` (stereo unspecified), for which the Potency result was “inactive”. For `Fc1ccccc1CNC(=S)Nc1ccc(Cl)cc1` the value was “inactive”.

In the case of `Cc1cc(C)n(-c2ccc3nncn3n2)n1`, the Potency result is “inactive”.

`C=CC(=O)c1ccc2ccccc2c1`: the Potency result is “inactive”. With `COc1ccc2[nH]c3c(=O)n(Cc4ccco4)cnc3c2c1`, the Potency entry is “inactive”. Then `CCn1c(SCC(=O)N/N=C/C=C/c2ccccc2[N+](=O)[O-])nnc1-c1ccccc1`, with “inactive”. For `O=C(COc1ccccc1[N+](=O)[O-])N/N=C/c1ccc[nH]1` the value was “inactive”; for `O=C(Cc1cccs1)Nc1nnc(SCc2ccc(F)cc2)s1`, “inactive”; for `Cc1cc(C)c(S(=O)(=O)N2C=CC(C(F)(F)F)=NCC2)c(C)c1`, “inactive”. For `CCn1c(NCCc2ccc(OC)c(OC)c2)nc2c1c(=O)n(C)c(=O)n2C` the value was “inactive”; for `O=C(CCC(=O)N1CCN(S(=O)(=O)c2ccccc2)CC1)NC1CCCc2ccccc21` (stereo unspecified), “inactive”; for `CCN(/N=C/c1ccccc1)c1cc(=O)n(C)c(=O)[nH]1`, “inactive”.

Take `COc1cc(/C=N\Nc2nc(-c3cccs3)c(NC(C)=O)s2)ccc1O`: the Potency entry was “inactive”. As for `O=c1[nH]c(-c2cccs2)nc2ccccc12`, the Potency result is “inactive”. Then `Cc1ccc(S(=O)(=O)N2CCCC2C(=O)NCc2ccco2)cc1` (stereo unspecified), with “inactive”; and `CCOc1cc(/C=N/O)ccc1OCc1ccccc1F`, with “inactive”. Regarding `NC(=S)c1ccc(C(N)=S)o1`, the Potency result was “inactive”. `N#Cc1ccc(OCc2nnc(-c3ccc([N+](=O)[O-])cc3)o2)cc1`: the Potency result is “inactive”.

For `COc1ccc(-c2nnc(SC(C)C#N)o2)cc1` (stereo unspecified), the Potency result is “inactive”. Then `Oc1ccccc1CNc1ncc(Br)cc1Br`, with “inactive”. Turning to `CC1CC(c2ccccc2)n2nc(NC(=O)c3cccs3)nc2N1` (stereo unspecified), the Potency entry was “inactive”.

`CCS(=O)(=O)Nc1ccc(C2=NN(C(C)=O)C(c3cccs3)C2)cc1` (stereo unspecified): the Potency entry was “inactive”. With `O=C(c1ccc[nH]c1=S)N1CCN(S(=O)(=O)c2ccc(Br)cc2Cl)CC1`, the Potency result is “inactive”. For `Cn1c2ccccc2c(=O)c2c(=O)n(Cc3ccco3)c(COc3ccccc3)nc21` the value was “inactive”; for `COc1ccccc1-n1cnc2cc(NS(=O)(=O)c3ccccc3)ccc21`, “inactive”; for `COc1ccccc1C(=O)NCc1nnc(SC(C)C(=O)Nc2nccs2)n1C` (stereo unspecified), “inactive”. As for `O=c1[nH]c2ccccc2n2c(-c3ccccc3)nnc12`, the Potency is 25.1 µM (active). With `Cc1ccc(-n2nc(-c3ccco3)cc2C(=O)NCc2cccnc2)cc1`, the Potency entry is “inactive”. With `COc1cccc(CNC(=O)CCC2CCCN(C(=O)c3cc(C)[nH]n3)C2)c1` (stereo unspecified), the Potency entry is “inactive”. Then `O=C(Nc1ccc(Br)c2cccnc12)c1ccc(Cn2cc([N+](=O)[O-])cn2)o1`, with “inactive”; and `O=C(CN1CCN(S(=O)(=O)c2ccc(F)cc2)CC1)NC1CC1`, with “inactive”; and `Cc1ccc2c(Cl)c(C(=O)NCCCn3ccnc3)sc2c1`, with “inactive”. Then `Cc1ccnc(NC(=O)c2ccoc2C)c1`, with 14.1 µM (active). On to `Cc1ccc(-c2nn(-c3ccccc3)cc2CN(Cc2ccccc2)C(=O)CCC(=O)O)o1`, for which the Potency result is “inactive”. For `O=C(CCSCCc1ccccn1)Nc1nccs1` the value was “inactive”.

Take `CN(C)/C=C1\C=C(c2ccccc2)OC1=O`: the Potency entry is “inactive”. On to `COc1ccc(-c2csc(Cc3nc(O)cs3)n2)cc1`, for which the Potency entry was “inactive”. Regarding `O=C(CSc1nnc(-c2ccc(NS(=O)(=O)c3ccccc3)cc2)o1)NCC1CCCO1` (stereo unspecified), the Potency entry is “inactive”.

Take `CC(=O)c1c(C)[nH]c(C(=O)Nc2cc(S(=O)(=O)N(C)C)ccc2C)c1C`: the Potency result was “inactive”.

As for `O=S(=O)(c1ccc2ccccc2c1)N1CCN(S(=O)(=O)N2CCOCC2)CC1`, the Potency entry was “inactive”. Take `Cc1ccc(-c2nc(SCC(=O)Nc3ccccc3OC(F)F)c3c(C)c(C(=O)O)sc3n2)cc1`: the Potency entry is “inactive”. `O=C(/C=C/c1ccc(Cl)cc1Cl)c1cccnc1`: the Potency entry is “inactive”. Then `CN(C)S(=O)(=O)c1cccc(-c2nn(-c3ccccc3)cc2/C=C2\SC(=S)N(CC(=O)O)C2=O)c1`, with “inactive”; and `O=C(Oc1ccc(-c2nc(-c3ccccn3)no2)cc1)c1ccccc1`, with 14.1 µM (active). Take `CNC(=O)COc1ccc(S(=O)(=O)Nc2ccccc2)cc1`: the Potency result was “inactive”. For `Cn1c(-c2ccc(F)cc2)cnc1SCC(=O)NCc1ccco1` the value was “inactive”; for `COC(=O)[C@@]1(Cc2ccccc2)[C@H]2c3cc(C(=O)N4CCCC4)n(Cc4ccc(C)o4)c3C[C@H]2CN1C(=O)c1ccccc1`, “inactive”; for `O=C(Cn1c(COc2ccccc2)nc2ccccc21)Nc1cc(Cl)c(Cl)cc1Cl`, “inactive”. For `O=c1cc(Cn2nnc(-c3ccc(Cl)cc3)n2)nc2sccn12` the value was “inactive”.

For the compound `CCn1cc(C(=O)NCc2ccc3c(c2)OCO3)c2cc(OC)c(OC)cc2c1=O`, the Potency result was “inactive”. As to `Cc1nc2cc(C(F)(F)F)ccc2n1CCNc1nc(-c2cc(Cl)c(N)c(Cl)c2)cs1`, the Potency entry was “inactive”. In the case of `Cc1ccc(S(=O)(=O)c2c(N)n(C)c3nc4ccccc4nc23)cc1`, the Potency entry was “inactive”.

In the case of `Cc1cc(C)n(CCC(=O)N2CCN(S(=O)(=O)c3ccc(C)c(C)c3)CC2)n1`, the Potency result was “inactive”. For `Cc1noc(C)c1C(=O)OCC(=O)N1CCN(S(=O)(=O)c2ccc3ccccc3c2)CC1` the value was “inactive”. Regarding `COc1ccc(C(=O)CCc2ccccc2O)c(OC)c1`, the Potency entry was “inactive”. Take `COc1cccc(C(=O)NNS(=O)(=O)c2ccc(F)cc2)c1`: the Potency result is “inactive”. On to `N#Cc1c2c(c(N3CCN(CCO)CC3)n3c1nc1ccccc13)CCCC2`, for which the Potency result was “inactive”. As to `Cn1ncc(N2CCN(S(=O)(=O)c3ccc(Br)cc3)CC2)c(Cl)c1=O`, the Potency result is “inactive”. For the compound `Cc1ccc(S(=O)(=O)N2CCN(Cc3cccc(C)c3O)CC2)cc1`, the Potency result was “inactive”. On to `CSC1=NCCN1C(=O)Cc1cccc2ccccc12`, for which the Potency entry is “inactive”. For `CCC(C)(C)NC(=O)C1c2ccccc2Oc2ccccc21` the value was “inactive”; for `COc1ccc(-n2c(SCC(=O)NCc3cccs3)nnc2-c2ccoc2C)cc1`, “inactive”; for `COc1cccc(NC(=O)CSc2nnc(Cc3ccc(OC)c(OC)c3)o2)c1`, “inactive”. Then `O=C(COc1cc(Cl)c(Cl)cc1Cl)NCCc1ccccn1`, with “inactive”; and `COCc1cc(=O)[nH]c(SC)n1`, with “inactive”. For `CN(C)N=Nc1ccc2nc[nH]c2c1` the value was “inactive”; for `N/C(=N\S(=O)(=O)c1cc(C(F)(F)F)cc(C(F)(F)F)c1)c1cccs1`, “inactive”. Take `Cc1ccc(C)c(S(=O)(=O)Nc2cccc(-n3cnnn3)c2)c1`: the Potency entry is “inactive”. `CCOC(=O)c1c(C)oc2cc(Br)c(OCC(N)=O)cc12`: the Potency entry is “inactive”. Then `Cn1c(=O)n(C)c2cc(NS(=O)(=O)c3ccc(F)cc3)ccc21`, with “inactive”; and `CSc1nc2ccc(S(=O)(=O)N3CCc4ccccc43)cc2s1`, with “inactive”; and `Cc1ccc(NS(=O)(=O)c2ccc3c(c2)oc(=O)n3C)c(C)c1`, with “inactive”. As for `COc1ccc(-c2ccc(CCC(=O)O)n2NC(=O)c2ccc(C(C)(C)C)cc2)cc1`, the Potency entry is “inactive”. For `Cc1nc(SCC(=O)N2CC(=O)Nc3ccccc32)c2c(C)c(C)sc2n1` the value was “inactive”. Take `N#Cc1nc(Cc2ccccc2)oc1NCCc1ccccc1`: the Potency entry was “inactive”. Then `Cn1c(SCC(=O)Nc2cccc(O)c2)nnc1-c1ccc(S(=O)(=O)N2CCOCC2)cc1`, with “inactive”; and `CC1=C/C(=N\OS(=O)(=O)c2ccccc2)C=CC1=O`, with “inactive”. For `COc1ccc(-c2nnn(CC(=O)N(CCO)C(C(=O)NC3CCCC3)c3ccc(F)cc3)n2)cc1` (stereo unspecified), the Potency result is “inactive”.

Consider `CCOC(=O)c1cnc(SCC(=O)Nc2cccc(OC)c2)nc1N`, for which the Potency entry is “inactive”.

In the case of `O=C(Nc1ccccc1)c1nnsc1S(=O)(=O)c1ccc(Cl)cc1`, the Potency result is “inactive”. Consider `O=C(c1c(F)cccc1Cl)N1CCN(S(=O)(=O)c2ccc3c(c2)OCCCO3)CC1`, for which the Potency result was “inactive”. As to `O=C(Cc1cccs1)Nc1nnc(C2CC2)s1`, the Potency entry is “inactive”.

With `O=C(c1ccc(-c2ccccc2)cc1)C1CCCN(C(=O)c2cncs2)C1` (stereo unspecified), the Potency result was “inactive”. Then `O=C(CSc1nnc(-c2cccs2)n1Cc1ccccc1)N1CCc2ccccc2C1`, with “inactive”.

Regarding `Cc1ccc(O)c(CNc2nc3ccccc3[nH]2)c1`, the Potency entry was “inactive”. For `CCNc1nc(NC(C)C)nc(OCCOC(=O)c2ccccc2)n1` the value was “inactive”; for `COC(=O)c1[nH]c2ccccc2c1NC(=O)CN1CCCc2ccccc21`, “inactive”; for `O=[N+]([O-])c1cc(Br)c(O)c(/C=N/Nc2nc3ccccc3s2)c1`, “inactive”. For `Cc1ccccc1-n1nc(C)c2c1N=C1C(Cl)=CC(Cl)=CN1C2c1ccc(C(=O)O)cc1` (stereo unspecified), the Potency result is “inactive”. Then `Cc1cc(NC(=O)CSc2nnc(-c3ccc(Cl)s3)o2)no1`, with “inactive”; and `O=S(=O)(c1ccc(F)cc1)N1CCN(C(=S)NCc2ccco2)CC1`, with “inactive”; and `Nc1nnc(SCC(=O)NC2CCCc3ccccc32)s1` (stereo unspecified), with “inactive”. Regarding `COC(=O)C1=C(C)NC(=O)CC1c1ccccc1OC` (stereo unspecified), the Potency entry is “inactive”. For `N#CCC(=O)N/N=C/c1cn(Cc2ccc3ccccc3c2)c2ccccc12` the value was “inactive”; for `Cc1cc(C)c(C#N)c(SCc2ccc3c(c2)OCO3)n1`, “inactive”; for `CN(C)c1ccc(C=C2C(=O)OC3(CCCC3)OC2=O)cc1`, “inactive”.
